Active and inactive are the calls of the source. How the source made its calls: active means hit-call score of the fitted dose curve at least 0.9, where 1 is the maximum; inactive means score below 0.9.
Assay: CCTE_Shafer_MEA_acute_per_burst_spike_number_mean: CCTE's Neural Acute Assay for Average Number of Spikes Per Burst, Shafer Lab (AID 2284015);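 further: hits are decreases in mean spikes per burst versus baseline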
In short: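 Percent change in mean spikes per single-electrode burst is compared between a 40 min baseline and a 40 min recording with compound (0.03-40 uM). Cultures were rat cortical neurons on MEA plates at DIV 13 or 15, recorded at 37 C, with DMSO as the negative control.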

Which outcome does the source give for `OCC(CO)n1cnc(-c2ccc(F)cc2)c1-c1ccnc(Oc2ccccc2)n1` here?
Its outcome is “inactive”.

Which outcome does the source give for `Cc1c(C)c2c(c(C)c1O)CCC(C)(COc1ccc(CC3SC(=O)NC3=O)cc1)O2` (stereo not given) here?
Its outcome is “inactive”.

For `CC(C)COC(=O)CCCCC(=O)OCC(C)C`, which outcome is on record?
Its outcome is “inactive”.

Which outcome does the source give for `NC(=Nc1ccccc1)Nc1ccccc1` here?
The outcome was “inactive”.

For `CN(C)C(=O)NC1(c2ccccc2)CCN(CCC[C@]2(c3ccc(Cl)c(Cl)c3)CCCN(C(=O)c3ccccc3)C2)CC1`, which AC50 is on record?
Its AC50 is 9.1 µM (active).

Which AC50 does the source give for `CSc1ccc(Oc2ccc(S(N)(=O)=O)cc2CN(C)C)cc1C` here?
Its AC50 is 36 µM (active).

Which AC50 does the source give for `Cc1cc(Cc2ccc(N)c(C)c2)ccc1N` here?
Its AC50 is 30 µM (active).

Which outcome does the source give for `CC1=C(C)S(=O)(=O)CCS1(=O)=O` here?
The outcome was “inactive”.

For `CCN(CC)CCOc1ccc(C(=C(Cl)c2ccccc2)c2ccccc2)cc1`, which outcome is on record?
The outcome was “inactive”.

Which AC50 does the source give for `COc1ccc(OC(F)(F)F)cc1CN[C@H]1CCCN[C@H]1c1ccccc1` here?
The AC50 was 5 µM (active).

For `O=C(O)CN(CC(=O)O)CC(=O)O`, which outcome is on record?
The outcome was “inactive”.

With `Cc1ccc(C(C)(C)C)c(O)c1` as the compound, how does the outcome read?
The outcome was “inactive”.

For `CN(C)CCCN1c2ccccc2Sc2ccc(Cl)cc21`, which outcome is on record?
Its outcome is “inactive”.

For `CCc1cc(C2=C(C(=O)O)N(c3ccccc3C(F)(F)F)S(=O)(=O)c3ccccc32)cc2c1OCO2`, which outcome is on record?
Its outcome is “inactive”.

With `CCCCC(CC)COP(=O)(OCC(CC)CCCC)OCC(CC)CCCC` (stereo not given) as the compound, how does the outcome read?
Its outcome is “inactive”.

Source: PubChem BioAssay (EPA / NIEHS)
